According to PubChem BioAssay (NCATS):
Inconclusive results are not listed. Calls of active or inactive are those of the source. Unless noted, calls follow the shape of the dose curve; as a rule, active = well fitted curve in either direction with a large enough effect (not every such curve was filed as active); inconclusive = small, poorly fitted or top-dose-only effect, or another doubt; inactive = flat fitted curve, though single readings scatter.

How the values were obtained:
[1] = biological target: Lysosomal acid glucosylceramidase (Homo sapiens) (UniProt P04062); assay: Glucocerebrosidase-p2 (AID 348; in the data active = potency below about 10 µM; also: potency is read from the fitted curve at half-maximal effect); settings: purified GBA, blue fluorogenic substrate, 40 min
Chain of Lysosomal acid glucosylceramidase (Homo sapiens) (P04062 whole entry, looked up): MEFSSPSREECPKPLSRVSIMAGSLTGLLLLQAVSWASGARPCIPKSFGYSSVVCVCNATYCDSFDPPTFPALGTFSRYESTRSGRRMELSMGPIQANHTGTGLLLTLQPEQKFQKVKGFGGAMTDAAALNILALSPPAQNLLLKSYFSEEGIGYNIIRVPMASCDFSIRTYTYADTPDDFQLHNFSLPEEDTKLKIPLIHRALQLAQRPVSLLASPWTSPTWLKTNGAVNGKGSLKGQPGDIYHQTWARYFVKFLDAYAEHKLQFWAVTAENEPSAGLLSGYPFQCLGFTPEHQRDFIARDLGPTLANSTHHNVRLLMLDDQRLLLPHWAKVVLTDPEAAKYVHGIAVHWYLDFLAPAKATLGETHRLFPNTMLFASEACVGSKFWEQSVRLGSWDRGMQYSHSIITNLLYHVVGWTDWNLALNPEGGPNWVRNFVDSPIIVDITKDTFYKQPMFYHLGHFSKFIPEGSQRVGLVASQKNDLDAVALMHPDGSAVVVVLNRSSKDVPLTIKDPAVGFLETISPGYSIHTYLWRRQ
Procedure, shortened: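 Normal human glucocerebrosidase (0.2 nM) with blue fluorogenic substrate (80 uM final) in citrate/phosphate pH 5.9 with 10mM sodium taurocholate, 0.01% tween-20; 40 min RT, NaOH/glycine stop; fluorescence Ex 365/Em 440; AC50 from a titration from 0.6 nM upwards.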

[2] = AP1 Signaling Pathway (AID 357); settings: ME-180 AP-1-bla reporter, EGF-induced, beta-lactamase ratio, 5 h; at 7.69 µM (top of the series) unless noted;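 also: ME-180 reporter cells stimulated with EGF at its EC50 level; % is scaled to controls: 0 for no effect and ±100 for the full control effect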
Procedure, shortened: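 Read-out was the 460nm/530nm emission ratio (excitation 405nm) after CCF4 loading for 2.5 hours at room temperature. Cells carried an AP-1-driven beta-lactamase reporter, were stimulated with EC50 EGF plus compound for 5 hours, and AC50 values came from titrations.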

[3] = biological target: Cytochrome P450 1A2 (Homo sapiens) (UniProt P05177); assay: p450-cyp1a2 (AID 410; calls by dose curve; also: potency is read from the fitted curve at half-maximal effect;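 as to activity change, negative = inhibition: -100% = full effect of reference inhibitor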); settings: recombinant CYP1A2, luciferin-ME demethylation, luminescence; series mostly up to 57 µM
Chain of Cytochrome P450 1A2 (Homo sapiens) (P05177 whole entry, looked up): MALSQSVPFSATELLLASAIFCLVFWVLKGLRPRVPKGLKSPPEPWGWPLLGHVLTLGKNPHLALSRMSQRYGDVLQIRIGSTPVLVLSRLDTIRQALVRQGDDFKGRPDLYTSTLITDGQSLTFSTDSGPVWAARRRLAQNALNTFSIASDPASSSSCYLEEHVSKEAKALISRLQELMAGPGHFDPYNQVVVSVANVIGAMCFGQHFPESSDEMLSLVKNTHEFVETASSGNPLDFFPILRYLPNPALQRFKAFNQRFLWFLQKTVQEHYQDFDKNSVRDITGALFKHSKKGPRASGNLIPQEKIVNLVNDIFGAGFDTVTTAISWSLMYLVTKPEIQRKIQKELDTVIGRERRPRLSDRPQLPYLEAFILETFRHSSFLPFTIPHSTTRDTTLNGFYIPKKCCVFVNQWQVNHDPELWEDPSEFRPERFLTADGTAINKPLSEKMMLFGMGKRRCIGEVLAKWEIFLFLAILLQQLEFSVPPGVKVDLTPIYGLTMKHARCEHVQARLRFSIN
Procedure, shortened: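 O-Demethylation of luciferin 6' methyl ether by human CYP1A2 is monitored as luciferase luminescence. Substrate sits at Km (100uM); enzyme is 20nM. Values are scaled to 57 uM furafylline as maximal inhibition.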

[4] = NFAT Signaling Pathway (AID 444); settings: Jurkat NFAT-bla M1, carbachol, beta-lactamase ratio, 5 h; at 7.69 µM (top of the series) unless noted;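 also: carbachol stimulus at about its EC50 of 1 µM final; % is scaled to controls: 0 for no effect and ±100 for the full control effect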
Procedure, shortened: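 Jurkat cells carrying an NFAT-driven β-lactamase reporter and co-transfected muscarinic M1 receptor were treated with compound plus carbachol (1 uM final, an EC50 level) for 5 h at 37 °C. CCF4 loading followed for 1 h at RT; 460/530 nm ratio gave %activity.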

[5] = Stat Signaling Pathway (AID 446); settings: ME-180 SIE beta-lactamase reporter, IL-6 stimulated, 5 h; at 7.69 µM (top of the series) unless noted;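 also: ME-180 cervical cancer cells given 40 pM IL-6 alongside compound; SIE-controlled beta-lactamase reporter measured as 460/530 nm FRET emission ratio; % is scaled to controls: 0 for no effect and ±100 for the full control effect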
Procedure, shortened: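 Compound effects on IL-6-induced STAT reporter activity were measured in ME-180 cells. After overnight culture, cells were co-treated with 40 pM IL-6 for 5 hrs before beta-lactamase substrate loading at room temperature.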

[6] = biological target: Glucocorticoid receptor (Homo sapiens) (UniProt P04150); assay: GR-EFC Redistribution (AID 451; calls by dose curve; also: potency is read from the fitted curve at half-maximal effect); settings: CHO-K1 GR-EFC translocation, beta-gal luminescence, 2 h
Chain of Glucocorticoid receptor (Homo sapiens) (P04150 whole entry, looked up, the tested form may be a part): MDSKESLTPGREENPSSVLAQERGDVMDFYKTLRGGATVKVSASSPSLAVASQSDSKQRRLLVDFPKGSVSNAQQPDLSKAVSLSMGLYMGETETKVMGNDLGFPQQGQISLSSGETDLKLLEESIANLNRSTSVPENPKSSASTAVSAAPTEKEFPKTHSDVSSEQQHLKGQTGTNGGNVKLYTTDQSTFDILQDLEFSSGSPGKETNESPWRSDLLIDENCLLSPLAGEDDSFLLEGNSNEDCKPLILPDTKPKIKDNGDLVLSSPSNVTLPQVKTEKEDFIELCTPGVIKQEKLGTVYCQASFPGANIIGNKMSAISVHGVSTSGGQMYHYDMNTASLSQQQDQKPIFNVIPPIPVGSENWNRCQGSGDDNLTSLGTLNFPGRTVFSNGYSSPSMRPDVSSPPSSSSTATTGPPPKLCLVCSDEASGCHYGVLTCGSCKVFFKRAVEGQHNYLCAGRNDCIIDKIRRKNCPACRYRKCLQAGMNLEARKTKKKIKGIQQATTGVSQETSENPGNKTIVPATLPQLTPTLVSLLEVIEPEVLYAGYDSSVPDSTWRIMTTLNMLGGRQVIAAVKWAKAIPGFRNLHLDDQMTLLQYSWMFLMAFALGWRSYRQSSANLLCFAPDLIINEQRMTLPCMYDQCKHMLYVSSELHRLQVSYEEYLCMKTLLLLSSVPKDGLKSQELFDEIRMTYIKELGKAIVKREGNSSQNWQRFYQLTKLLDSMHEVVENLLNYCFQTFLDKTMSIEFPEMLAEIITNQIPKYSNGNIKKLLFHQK
Procedure, shortened: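 CHO-K1 cells stably expressing nuclear-localized β-gal enzyme acceptor and GR fused C-terminally to the enzyme donor fragment; ligand-driven nuclear translocation restores β-gal by complementation. Compounds titrated up to 46 uM final, 2 h at 37 °C; luminescence read.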

[7] = biological target: Mitogen-activated protein kinase 10 (Mus musculus) (UniProt Q61831); assay: JNK3 AlphaScreen Assay (AID 530); settings: JNK3 lysate, c-Jun phosphorylation; series mostly up to 57.1 µM;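 also: kinase came from lysate of stimulated human HepG2 cells; signal reports phosphorylation of biotinylated GST-cJun 1-79 at Ser73 with 10 µM ATP; % is scaled to controls: 0 for no effect and ±100 for the full control effect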
Procedure, shortened: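 Phosphorylation of biotinylated GST-cJun(1-79) at Ser73 is measured by AlphaScreen proximity luminescence. Enzyme is JNK3 in HepG2 lysates activated with interleukin-1beta and tumor necrosis factor alpha; ATP is 10 uM final.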

[8] = biological target: 3',5'-cyclic-AMP phosphodiesterase 4B (Homo sapiens) (UniProt Q07343); assay: qHTS Assay for Inhibitors of PDE-IV (AID 607; active = well fitted activation curve with a large enough effect in the main read-out, with a control signal flat, not every such curve was filed as active; also: % of control where 0% means no effect); settings: HEK293 ACTOne CNG channel cells, membrane potential fluorescence; series mostly up to 22.9 µM
Chain of 3',5'-cyclic-AMP phosphodiesterase 4B (Homo sapiens) (Q07343 whole entry, looked up): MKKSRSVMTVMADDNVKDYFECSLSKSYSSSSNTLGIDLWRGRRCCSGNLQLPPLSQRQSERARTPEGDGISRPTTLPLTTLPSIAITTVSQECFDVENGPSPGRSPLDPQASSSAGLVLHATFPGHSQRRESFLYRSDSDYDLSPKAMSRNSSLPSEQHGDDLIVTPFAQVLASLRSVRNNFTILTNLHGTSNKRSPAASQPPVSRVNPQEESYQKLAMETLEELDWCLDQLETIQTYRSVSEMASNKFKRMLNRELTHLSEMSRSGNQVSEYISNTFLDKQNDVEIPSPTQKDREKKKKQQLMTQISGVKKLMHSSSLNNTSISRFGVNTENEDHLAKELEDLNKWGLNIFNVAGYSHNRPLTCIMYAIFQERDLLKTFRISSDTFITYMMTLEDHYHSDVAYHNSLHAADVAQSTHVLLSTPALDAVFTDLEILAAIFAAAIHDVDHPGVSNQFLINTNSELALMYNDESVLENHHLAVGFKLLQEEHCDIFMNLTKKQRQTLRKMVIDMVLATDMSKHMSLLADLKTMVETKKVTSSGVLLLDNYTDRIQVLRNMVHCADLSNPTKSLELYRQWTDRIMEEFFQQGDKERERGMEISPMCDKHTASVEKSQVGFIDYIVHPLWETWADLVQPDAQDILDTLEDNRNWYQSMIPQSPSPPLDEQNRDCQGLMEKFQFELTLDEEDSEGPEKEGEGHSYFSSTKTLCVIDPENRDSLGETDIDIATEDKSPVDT
Procedure, shortened: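 ACTOne HEK293 cells carry a modified cAMP-gated CNG channel and express endogenous PDE4; plated 1000 cells/well, compounds up to 22.9 uM final. Membrane-potential dye fluorescence (ex 535/em 590) was read; parental cells received 10 uM forskolin + 100 uM RO 20-1724.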

[9] = biological target: Cytochrome P450 3A4 (Homo sapiens) (UniProt P08684); assay: qHTS Assay for Inhibitors and Substrates of Cytochrome P450 3A4 (AID 884; active = well fitted curve in the direction sought with a large enough effect; an effect the other way counts as inactive or inconclusive; also: nearly all actives have a fitted effect of over 50% in size; also: potency is read from the fitted curve at half-maximal effect); settings: recombinant CYP3A4, Luciferin-PPXE luminescence; series mostly up to 57.1 µM
Chain of Cytochrome P450 3A4 (Homo sapiens) (P08684 whole entry, looked up): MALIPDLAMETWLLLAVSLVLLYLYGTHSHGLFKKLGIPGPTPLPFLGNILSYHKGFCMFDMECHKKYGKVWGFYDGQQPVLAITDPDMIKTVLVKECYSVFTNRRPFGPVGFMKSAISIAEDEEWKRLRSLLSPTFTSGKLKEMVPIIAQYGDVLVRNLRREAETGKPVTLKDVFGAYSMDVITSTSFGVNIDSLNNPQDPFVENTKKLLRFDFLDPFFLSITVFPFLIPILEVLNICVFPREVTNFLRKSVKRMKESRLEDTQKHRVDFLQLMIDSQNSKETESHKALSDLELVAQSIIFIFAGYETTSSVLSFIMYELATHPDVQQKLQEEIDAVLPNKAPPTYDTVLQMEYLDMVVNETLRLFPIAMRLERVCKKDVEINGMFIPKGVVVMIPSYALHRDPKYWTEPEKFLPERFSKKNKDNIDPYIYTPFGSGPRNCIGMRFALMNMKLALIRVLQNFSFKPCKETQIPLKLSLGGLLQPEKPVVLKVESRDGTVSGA
Procedure, shortened: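 Luminescent readout of luciferin produced by CYP3A4 (20 nM) dealkylation of Luciferin-PPXE, 25 uM (its KM). NADPH-driven reaction ran 60 min at RT after 10 min compound preincubation; data scaled to 57 uM ketoconazole as 100% inhibition.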

[10] = biological target: Cytochrome P450 3A4 (Homo sapiens) (UniProt P08684); assay: qHTS Assay for Activators of Cytochrome P450 3A4 (AID 885; active = well fitted curve in the direction sought with a large enough effect; an effect the other way counts as inactive or inconclusive; also: nearly all actives have a fitted effect of over 65% in size; also: potency is read from the fitted curve at half-maximal effect); settings: recombinant CYP3A4, Luciferin-PPXE luminescence, 60 min; series mostly up to 57.1 µM
Procedure, shortened: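 CYP3A4 activity: Luciferin-PPXE O-dealkylation, 25uM substrate, 200mM KPO4, RT throughout. Read-out is luciferase luminescence; higher values reflect activation.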

[11] = qHTS Assay for Lipid Storage Modulators (AID 1519; calls by dose curve); settings: Drosophila S3 cells, BODIPY lipid droplet/cell ratio, laser cytometry, cells loaded with oleic acid; for activity change, negative = inhibition: at 57.5 µM (top of the series)
Procedure, shortened: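 Cells seeded at 5,000 per well were treated with compounds over a concentration series and loaded with oleic acid (400 uM, as added). Lipid droplet fluorescence (488 nm excitation, 500-530 nm channel) was read by laser-scanning cytometry and normalized to 20 uM Triacsin C.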

[12] = Primary qHTS for small molecule stabilizers of the endoplasmic reticulum resident proteome: Secreted ER Calcium Modulated Protein (SERCaMP) assay (AID 1508630; active = well fitted curve in the direction sought with a large enough effect; an effect the other way counts as inactive or inconclusive; also: % is scaled to controls: 0 for no effect and ±100 for the full control effect); settings: SH-SY5Y GLuc-SERCaMP (Gaussia luciferase released on ER calcium loss) secretion, thapsigargin, luminescence; series mostly up to 38.4 µM
Procedure, shortened: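 The SH-SY5Y reporter protocol was run at 3 concentrations up to 38.3 uM (primary) or 11 concentrations (follow-up): 16 h compound, 100 nM thapsigargin for 4 h, then extracellular luciferase luminescence.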

[13] = biological target: Cytochrome P450 2C19 (Homo sapiens) (UniProt P33261); assay: qHTS Assay for Inhibitors and Substrates of Cytochrome P450 2C19 (AID 899; active = well fitted curve in the direction sought with a large enough effect; an effect the other way counts as inactive or inconclusive; also: potency is read from the fitted curve at half-maximal effect; nearly all actives have a fitted effect of over 60% in size); settings: recombinant CYP2C19, luciferin-H EGE luminescence; series mostly up to 57.1 µM
Chain of Cytochrome P450 2C19 (Homo sapiens) (P33261 whole entry, looked up): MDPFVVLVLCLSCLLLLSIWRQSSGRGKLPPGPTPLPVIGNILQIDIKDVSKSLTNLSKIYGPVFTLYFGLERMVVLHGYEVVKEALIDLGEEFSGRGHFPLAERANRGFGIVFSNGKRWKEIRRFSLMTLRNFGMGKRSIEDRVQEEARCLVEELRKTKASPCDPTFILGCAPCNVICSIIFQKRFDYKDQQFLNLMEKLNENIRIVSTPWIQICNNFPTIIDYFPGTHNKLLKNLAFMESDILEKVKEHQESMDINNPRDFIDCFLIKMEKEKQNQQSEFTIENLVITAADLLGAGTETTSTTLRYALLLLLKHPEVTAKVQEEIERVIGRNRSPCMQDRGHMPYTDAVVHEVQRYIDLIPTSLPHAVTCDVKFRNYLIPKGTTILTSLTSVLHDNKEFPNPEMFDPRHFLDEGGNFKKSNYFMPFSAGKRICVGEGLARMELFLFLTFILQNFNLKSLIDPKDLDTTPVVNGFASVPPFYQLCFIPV
Procedure, shortened: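 Human CYP2C19 (5nM) with Luciferin-H EGE at 10uM (its KM) in 50mM KPO4 was preincubated with compound for 10 min at 37C. NADPH regeneration started a 60 min 37C reaction. Luciferin was read by luminescence, normalized to 57uM ketoconazole.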

[14] = biological target: Cytochrome P450 2C9 (Homo sapiens) (UniProt P11712); assay: qHTS Assay for Inhibitors and Substrates of Cytochrome P450 2C9 (AID 883; active = well fitted curve in the direction sought with a large enough effect; an effect the other way counts as inactive or inconclusive; also: potency is read from the fitted curve at half-maximal effect; nearly all actives have a fitted effect of over 60% in size); settings: recombinant CYP2C9, luciferin-H luminescence, 60 min; series mostly up to 57.1 µM
Chain of Cytochrome P450 2C9 (Homo sapiens) (P11712 whole entry, looked up): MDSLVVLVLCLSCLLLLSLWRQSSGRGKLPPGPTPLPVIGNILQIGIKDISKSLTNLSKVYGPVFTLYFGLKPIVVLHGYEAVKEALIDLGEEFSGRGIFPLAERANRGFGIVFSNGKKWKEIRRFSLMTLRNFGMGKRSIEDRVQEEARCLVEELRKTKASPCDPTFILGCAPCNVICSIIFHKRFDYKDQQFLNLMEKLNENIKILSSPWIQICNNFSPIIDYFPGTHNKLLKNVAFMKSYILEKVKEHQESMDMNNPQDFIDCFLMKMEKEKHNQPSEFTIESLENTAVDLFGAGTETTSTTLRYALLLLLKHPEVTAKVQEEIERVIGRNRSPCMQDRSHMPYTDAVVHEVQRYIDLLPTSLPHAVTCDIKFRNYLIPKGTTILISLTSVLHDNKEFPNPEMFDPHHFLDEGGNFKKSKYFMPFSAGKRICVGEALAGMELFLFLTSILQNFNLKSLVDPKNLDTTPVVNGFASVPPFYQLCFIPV
Procedure, shortened: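 Human CYP2C9 (10nM) hydroxylated Luciferin-H (100uM, at its KM) to luciferin in 25mM KPO4. Compound was preincubated 10 min at 37C, then NADPH regeneration started a 60 min reaction at 37C. Luminescence was read after detection reagent, normalized to 57uM sulphaphenazole.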

[15] = qHTS Assay for Identification of Small Molecule Agonists for Hypoxia Response Element Signaling Pathway (AID 914; active = well fitted activation curve with a large enough effect in the signal ratio, with a control signal flat, not every such curve was filed as active; the % refers to the signal ratio; also: % of control where 0% means no effect); settings: ME-180 (cervical carcinoma) HRE-bla reporter, beta-lactamase ratio, CoCl2, 17 h; activation: stronger effect = higher value
Procedure, shortened: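 Cells were plated overnight, pin-dosed with compound in a titration series, co-stimulated with EC50 CoCl2 and incubated 17 hours at 37 degrees Celsius. CCF4 substrate was then loaded, and AC50 values came from the 460nm/530nm ratio.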

[16] = measured here: cell count channel max response
[17] = measured here: lipid channel max response

| Compound | Potency [1] | activity change, negative = inhibition [2] | Potency [3] | activity change, negative = inhibition [4] | activity, negative = inhibition [5] | Potency [6] | outcome [7] | Potency [8] | Potency [9] | Potency [10] | activity change, negative = inhibition [11] | max response [11, 16] [%] | max response [11, 17] [%] | Potency [12] | Potency [13] | Potency [14] | activation [15] |
| --- | --- | --- | --- | --- | --- | --- | --- | --- | --- | --- | --- | --- | --- | --- | --- | --- | --- |
| O=C(c1ccco1)N1CCC2(CC1)CN(c1ccc(-c3ccccc3)cc1)C2 | > 11.4 µM (inactive) | -23.8% (inactive) | 1 µM (active) | -4.82% (inactive) | -21.1% (inactive) | > 46 µM (inactive) | inactive | inactive | inactive | 3.98 µM (active) | 2.85% (inactive) | -15.3 | -11.7 | inactive |  |  |  |
| O=C(c1ccco1)N1CCC[C@@]2(CCN(Cc3nccs3)C2)C1 | > 11.4 µM (inactive) | 1.19% (inactive) | inactive | -14% (inactive) | -3.91% (inactive) | > 46 µM (inactive) | inactive | inactive |  | inactive | 4.23% (inactive) | 5.76 | 12.9 | inactive |  |  |  |
| FC(F)(F)c1cc(CN2CCCC3(CCNCC3)C2)cc(C(F)(F)F)c1 | > 11.4 µM (inactive) | 2.64% (inactive) | inactive | -4.7% (inactive) | 1.59% (inactive) | > 46 µM (inactive) | inactive | inactive | 7.94 µM (active) | inactive | 0.357% (inactive) | -0.613 | 2.14 | inactive |  |  |  |
| CC(C)NC(=O)N1CCC2(CC1)CCN(C(=O)c1cccc(F)c1)CC2 | > 11.4 µM (inactive) | 10.6% (inactive) | inactive | 6.56% (inactive) | 7.13% (inactive) | > 46 µM (inactive) | inactive | inactive | inactive | 20 µM (active) | 1.61% (inactive) | -10.3 | -8.2 | inactive |  |  |  |
| O=C(Nc1ccccc1)N1CC2(CCN(C(=O)c3ccncc3)CC2)C1 | > 11.4 µM (inactive) | 12.1% (inactive) | 10 µM (active) | 7.64% (inactive) | -1.5% (inactive) | > 46 µM (inactive) | inactive | inactive |  | inactive | 3.73% (inactive) | -8.48 | -2.29 | inactive |  |  |  |
| O=C(Nc1cccc(F)c1)N1CCCC2(CCN(S(=O)(=O)c3ccccc3)CC2)C1 | > 11.4 µM (inactive) | -9.39% (inactive) | inactive | -29.9% (inactive) | -7.25% (inactive) | > 46 µM (inactive) | inactive | inactive |  | inactive | 1.65% (inactive) | 13.8 | 17.3 | inactive |  |  |  |
| O=C(Oc1ccccc1)N1CCC2(CC1)CCN(c1ccccc1)CC2 | > 11.4 µM (inactive) | 20.6% (inactive) | inactive | -26.1% (inactive) | -1.28% (inactive) | > 46 µM (inactive) | inactive | inactive | inactive | 3.16 µM (active) | -1.08% (inactive) | -1.11 | -1.37 | inactive |  |  |  |
| O=C(c1ccncc1)N1CCC[C@@]2(CCN(c3ccccn3)C2)C1 | > 11.4 µM (inactive) | -20.6% (inactive) | 20 µM (active) | 6.17% (inactive) | -0.0595% (inactive) | > 46 µM (inactive) | inactive | inactive | 7.94 µM (active) | inactive | 4.35% (inactive) | 14.4 | 22.3 | inactive | 6.31 µM (active) |  |  |
| CS(=O)(=O)N1CCC2(CCCN(c3ccncc3)C2)CC1 | > 11.4 µM (inactive) | 10.1% (inactive) | inactive | -14.2% (inactive) | -2.99% (inactive) | > 46 µM (inactive) | inactive | inactive |  |  | 4.5% (inactive) | 17.1 | 26.8 | inactive | 1.26 µM (active) | 0.0794 µM (active) | 20.8% (inactive) |
| COc1ccc(NC(=O)N2CCCC3(CCN(C(=O)c4c(C)noc4C)CC3)C2)cc1 | > 11.4 µM (inactive) | -6.4% (inactive) | inactive | 7.7% (inactive) | -0.272% (inactive) | > 46 µM (inactive) | inactive | inactive |  | inactive | 3.9% (inactive) | 14.4 | 18.8 | inactive |  |  |  |
| O=C(c1cnccn1)N1CCC[C@@]2(CCN(c3ccccc3)C2)C1 | > 11.4 µM (inactive) | -15.8% (inactive) | 15.8 µM (active) | -3.48% (inactive) | -3.78% (inactive) | > 46 µM (inactive) | inactive | inactive | 7.94 µM (active) | inactive | -0.338% (inactive) | 17 | 18.8 | inactive |  |  |  |
| O=C(Oc1ccccc1)N1CCC2(CC1)CCN(c1ncccn1)CC2 | > 11.4 µM (inactive) | 3.96% (inactive) | inactive | -8.96% (inactive) | -1.88% (inactive) | > 46 µM (inactive) | inactive | inactive | inactive | 6.31 µM (active) | 2.83% (inactive) | -3.54 | 1.32 | inactive |  |  | 2.8% (inactive) |
